Reference: PubChem BioAssay (NCI)
The panel holds about 83,000 compounds, 20% with a hit somewhere; the sample as a whole holds those more often.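 96-well plates, one dose, 48 hours. Percent growth reported; active if below 10.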 A number with no mark means an inactive call. Activity calls are given as the source filed them.

What was measured:
Assay in all cases: NCI-60 one-dose screen, 48 h (100 = growth as untreated, 0 = no growth, -100 = all killed)
Settings in all cases: 10 µM unless noted
[1] = tested on: SR leukemia
[2] = tested on: RPMI-8226 leukemia
[3] = tested on: OVCAR-8 ovarian
[4] = tested on: OVCAR-5 ovarian
[5] = tested on: OVCAR-4 ovarian
[6] = tested on: SK-OV-3 ovarian
[7] = tested on: IGROV1 ovarian
[8] = tested on: OVCAR-3 ovarian
[9] = tested on: HS 578T breast
[10] = tested on: NCI/ADR-RES ovarian

| SMILES | growth [1] | growth [2] | growth [3] | growth [4] | growth [5] | growth [6] | growth [7] | growth [8] | growth [9] | growth [10] |
| --- | --- | --- | --- | --- | --- | --- | --- | --- | --- | --- |
| CS(=O)(=O)c1ccc(-c2nc3ccccc3n2CC(=O)N/N=C/c2ccccc2)cc1 | 99.1% | 108% | 112% | 98.5% | 116% | 93.2% | 99.7% | 105% | 102% | 105% |
| CCN(CC)CCOc1ccc(Nc2ncc3cc(-c4c(Cl)cccc4Cl)c(=O)n(CCOC)c3n2)cc1 | -30.8% (active) | 2.23% (active) | 9.23% (active) | 2.15% (active) | 35.3% | 2.93% (active) | -21.9% (active) | -22% (active) | 8.49% (active) | 6.66% (active) |
| O=C(c1c[nH]c2ccccc12)c1n[nH]c(=S)n1-c1ccc([N+](=O)[O-])cc1 | 92% | 68.4% | 97.1% | 101% | 85% | 95.4% | 73.1% | 95.3% | 92.8% | 106% |
| Brc1ccc(Nc2nc(Nc3cnc4ccccc4c3)c3[nH]cnc3n2)cc1 | 63.9% | 64.2% | 83.9% | 101% | 73.7% | 68.2% | 74.7% | 60.2% | 60.9% | 92.4% |
| COCC(=O)Oc1cc(-c2ccc(C)cc2C)c(OC(=O)COC)c(-c2ccc(C)cc2C)c1 | 20.6% | 34.2% | 59.5% | 38.1% | 50.5% | 66.2% | 50.1% | 51.9% | 55% | 68.2% |
| CC(C)(C)c1ccc(C(=O)N/N=C/c2ccc(O)cc2O)cc1 | 19.8% | 28.6% | 17.4% | 34.4% | 22% | 23.2% | 20% | 12.1% | 38.1% | 5.92% (active) |
| COC(=O)[C@@]1(C)CC[C@]2(C)CC[C@]3(C)C4=CC=C5C(=CC(=O)C(O)=C5C)[C@]4(C)[C@@H](O)C[C@@]3(C)[C@@H]2C1 | -6.62% (active) | 3.73% (active) | 4.47% (active) | 66.7% | 34% | 82.4% | -46.8% (active) | -16.6% (active) | 27.4% | 49% |
| CC1(C)N=C(N)N=C(N)N1c1ccc(S(=O)(=O)Nc2nccs2)cc1 | 104% | 108% | 104% | 91.9% | 104% | 102% | 100% | 107% | 103% | 106% |
| COc1cc(/C=C2\C(=O)N(CCCOc3cc(O)c4c(=O)cc(-c5ccccc5)oc4c3)c3ccccc32)cc(OC)c1O | 31.9% | 86.7% | 84.7% | 110% | 83.6% | 91.6% | 77.2% | 44.5% | 70.4% | 64% |
| CN(C)CCn1c(=O)c2ccccc2n2nc3ccccc3c12 | 46.8% | 101% | 79.2% | 105% | 83.9% | 94.5% | 74.9% | 99.2% | 97.8% | 76.7% |
| c1cc(OCCN2CCCCCC2)ccc1CNc1ccc2nc(CCC3CCCCC3)[nH]c2c1 | 26.1% | 4.27% (active) | 65.6% | 79.5% | 51.4% | 82.3% | 43.2% | 77.3% | 65.2% | 66.9% |
| CNC(=O)NCC1OC(n2cnc3c(NC(=O)Nc4ccccc4)ncnc32)C2OC(=O)CC12 (stereo not given) | 90.3% | 105% | 96.4% | 96.8% | 106% | 102% | 92.3% | 91.7% | 105% | 96.8% |
| COc1ccc(C2C3=C(COC3=O)N(CCO)c3cc4c(cc32)OCO4)cc1OC (stereo not given) | 24.3% | 88.8% | 102% | 94.7% | 88.1% | 84.1% | 60.9% | 43% | 92.4% | 94.7% |
| COc1ccc(Oc2ccc(/C=C/C(=O)c3cc4ccccc4oc3=O)cc2)cc1 | 80.9% | 59.6% | 93.5% | 112% | 80.7% | 92.4% | 70.1% | 107% | 101% | 85.6% |
| ClC(Cl)c1nc(-c2ccccc2)n2nc(-c3ccccc3)cc2n1 | 7.56% (active) | 0.699% (active) | 16.5% | 0.621% (active) | -10.8% (active) | 9.58% (active) | 52.7% | -28.3% (active) | -27.3% (active) | 6.09% (active) |
| CC1=Nc2cnc(Nc3ccc(N4CCCCC4)cc3)nc2Nc2ccccc21 | 34% | 34.3% | 77.2% | 82.7% | 52.2% | 104% | 63.3% | 94.9% | 84.5% | 62.6% |
| COc1cc(Cc2cc(-c3ccccc3)nn(Cc3ccccc3)c2=O)cc(OC)c1OC | 36% | 24.8% | 31.9% | 69.7% | 35.3% | 82.3% | 53.1% | 46.9% | 74.9% | 30.5% |
| CN(C)c1ccc(/C=C2\C=C(c3nc4ccccc4s3)OC2=O)cc1 | 96.7% | 72% | 100% | 96.9% | 81.7% | 86.8% | 89.7% | 102% | 92.2% | 98.8% |
| CCOC(=O)c1c(C)nc2ccccc2c1/C=C/c1ccc(F)cc1 | 56.3% | 48.7% | 70.4% | 93.1% | 64.2% | 87.6% | 66.6% | 80.8% | 96.3% | 41.2% |
| Cc1cc(N2CCN(CC(=O)Nc3ccc4c(ccn4Cc4ccccc4)c3)CC2)nc(N2CCOCC2)n1 | 107% | 67% | 68.2% | 97.9% | 84.4% | 81.9% | 76.8% | 89.3% | 82.8% | 79.4% |
| O=C1Nc2ccccc2/C1=N/N1C(=O)CN(CCCl)C1=O | 104% | 101% | 100% | 103% | 118% | 96.9% | 97.1% | 113% | 95.9% | 102% |
| Cc1cc(=O)n(C(=S)Nc2ccc(Cl)cc2)c2cc(O)ccc12 | 108% | 113% | 101% | 101% | 92.5% | 79.1% | 102% | 100% | 109% | 103% |
